Data as given in PubChem BioAssay (NCI).
The panel holds about 83,000 compounds, 20% with a hit somewhere; the sample as a whole holds those more often.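 Compound tested at a single concentration for 48 hours in 96-well plates; a percent growth value below 10 was scored as active.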 Active and inactive are the calls of the source.

Tested on: MDA-MB-468 breast
Assay: NCI-60 one-dose screen, 48 h (100 = growth as untreated, 0 = no growth, -100 = all killed)
Conditions: 10 µM unless noted

Row | SMILES | growth
1 | COc1ccc(CN2C(=O)OC(C)(COC(C)=O)C2=O)cc1 (stereo unspecified) | 92.9% (inactive)
2 | C#CCNC(=O)CC[C@@H](C)[C@H]1CC[C@H]2[C@@H]3CC[C@@H]4CC(=O)CC[C@]4(C)[C@H]3CC[C@]12C | -19.7% [100 µM] (active)
3 | C=CCn1c(SCC(=O)Nc2ccc(C(=O)/C=C/c3cc(OC)c(OC)c(OC)c3)cc2)nnc1-c1cc(OC)c(OC)c(OC)c1 | 26.1% (inactive)
4 | CC[C@H](C)[C@H](N)C(=O)O | 99.9% (inactive)
5 | COc1ccc(/C=C(\C#N)n2nnc3c(F)cccc32)cc1 | -7.36% (active)
6 | COc1cc(/C=C/CO)cc(OC)c1O[C@@H]1O[C@H](CO)[C@@H](O)[C@H](O)[C@H]1O | 91.9% (inactive)
7 | CCN(CC)CCCC(C)Nc1cc(O)cc2cccnc12 (stereo unspecified) | 73.9% (inactive)
8 | COc1c(O[C@@H]2OC(CO)[C@H](O)[C@H](O)C2O)cc2oc3cc(O)c(CC=C(C)C)c(O)c3c(=O)c2c1CC=C(C)C (stereo partly specified) | 99.8% (inactive)
9 | COc1ccc(C(=O)/C=C/c2cccnc2Nc2cc(OC)c(OC)c(OC)c2)cc1 | 9.95% (active)
10 | C=CCOc1ccc(N=NC(C#N)C#N)cc1 | 30.3% (inactive)
11 | CCOC(=O)N1C=CC2C=CC1C1C=CC=CC2N1C(=O)OCC (stereo unspecified) | 53.1% (inactive)
12 | Nc1nc2ccccc2c2c(=O)c3cccc(Cl)c3sc12 | -0.88% (active)
13 | CN1C(=O)NC(c2ccc(Cl)cc2)(c2ccc(Cl)cc2)C1=O | 104% (inactive)
14 | O=C1Nc2ccc(F)cc2/C1=C\c1nc(-c2ccccc2F)n2ccccc12 | 69.2% (inactive)
15 | CCOC(=O)NC(Cc1ccccc1)c1ccccc1 (stereo unspecified) | 106% (inactive)
16 | C#CCOc1c(OC)cc(C(=O)/C(C)=C/c2cccc(N=[N+]=[N-])c2)cc1OC | 24.2% (inactive)
17 | c1ccc(-c2cn3ccnc3c(-c3ccc4c(c3)ncn4C3CCCCC3)n2)cc1 | 112% (inactive)
18 | COc1cccc(C2C3=C(COC3=O)N(CCO)c3cc4c(cc32)OCCO4)c1 (stereo unspecified) | -52.9% (active)
19 | COc1cc(-c2cc(-c3ccc(Nc4nc(Nc5ccccc5)nc(Nc5ccc(Cl)cc5)n4)cc3)nc(N)n2)cc(OC)c1OC | 90.7% (inactive)
20 | Cc1nc(NN)c([N+](=O)[O-])c(NN)n1 | 122% (inactive)
21 | CC(=O)N1N=C(c2ccc(Nc3nc(Nc4ccc(F)cc4)nc(Nc4ccc(Cl)cc4)n3)cc2)CC1c1ccc(N(C)C)cc1 (stereo unspecified) | 56.2% (inactive)
22 | COc1ccc(-n2cnc3c(sc4ncc(Cl)cc43)c2=O)cc1 | 93.1% (inactive)
23 | Cc1cc(Nc2ccc(F)cc2)nc(N2CCN(c3ccnc4cc(Cl)ccc34)CC2)n1 | 17.6% (inactive)
24 | COc1ccc(-c2nc3cc(C(=O)Nc4cc(OC)c(OC)c(OC)c4)ccc3n2C2CCCCC2)cc1 | 128% (inactive)
25 | COc1ccc2c(c1)nnn1c3ncccc3c(N=O)c21 | -87.8% (active)
26 | COc1ccc(/C(C)=C(\c2ccc(OCCN3CCCCCC3)cc2)c2ccc(OC(=O)C3CCCCC3)cc2)cc1 | -74.5% (active)
